{"source": "PubChem BioAssay (Tox21)", "note": "“And” between values parts separate entries of the source, which are not always exact repeats. Equal values may be shown once. Results filed as inconclusive are left out. A call without a number means that no potency is given here. The source made the active and inactive calls. Unless noted, the call rests on the fitted dose curve; in most records, active means well fitted curve in the direction sought with a large enough effect in the repeat runs; inconclusive means weak or mixed curves; inactive means no such curve, though single readings can be large; an effect the other way counts as inactive or inconclusive."}
{"experiment": "qHTS assay for small molecule disruptors of the mitochondrial membrane potential - cell viability (AID 720634; calls by dose curve; further: nearly all actives have a fitted effect of over 20% in size; further: potency means the concentration at half of the fitted maximal effect)", "conditions": "HepG2 viability, ATP luminescence (CellTiter-Glo), 1 h; series mostly up to 83.2 µM", "summary_of_the_method": "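Cytotoxicity was measured by ATP quantitation in HepG2 wells that had first been treated with compound for 1 hr and stained with m-MPI dye; CellTiter-Glo incubation was 30 min at room temperature.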"}
{"smiles": "C=CC(=C)CCC=C(C)C", "Potency": "inactive"}
{"smiles": "Cn1cnc2ncnc(N)c21", "Potency": "inactive"}
{"smiles": "Cc1cccc(Br)c1", "Potency": "inactive"}
{"smiles": "CCCCCCCCCC(=O)N(C)C", "Potency": "inactive"}
{"smiles": "[O]=[Zr]", "Potency": "inactive"}
{"smiles": "CC(COC(=O)c1ccccc1)OC(=O)c1ccccc1", "note": "(stereo unspecified)", "Potency": "inactive"}
{"smiles": "CCOC(=O)COc1ccc(C)cc1", "Potency": "inactive"}
{"smiles": "Oc1c(Br)cc(Br)c2cccnc12", "Potency": "inactive"}
{"smiles": "CCCCOC(=O)C(C)CC", "note": "(stereo unspecified)", "Potency": "inactive"}
{"smiles": "CC1CCCNC1", "note": "(stereo unspecified)", "Potency": "inactive"}
{"smiles": "CCC(=O)OCCc1ccccc1", "Potency": "inactive"}
{"smiles": "O=C(c1ccccc1)c1cc(Cl)ccc1O", "Potency": "inactive"}
{"smiles": "CC1(C)C(=O)N(Br)C(=O)N1Br", "Potency": "inactive"}
{"smiles": "O=C(Nc1ccc(Cl)c(Cl)c1)c1cc(Cl)cc(Cl)c1O", "Potency": "1.37 µM (active)"}
{"smiles": "C/C=C/C(=O)Oc1c(CCCCCC(C)C)cc([N+](=O)[O-])cc1[N+](=O)[O-]", "Potency": "3.06 µM (active)"}
{"smiles": "C(=C/c1ccccc1)/c1ccccc1", "Potency": "inactive"}
{"smiles": "CCc1cccc(C)c1", "Potency": "inactive"}
{"smiles": "NC(=O)c1ccccc1N", "Potency": "inactive"}
{"smiles": "CCCCCCCC/C=C\\CCCCCCCC(=O)OCCOC(=O)CCCCCCC/C=C\\CCCCCCCC", "Potency": "inactive"}
{"smiles": "CC1=C(/C=C/C(C)=C/C=C/C(C)=C/C(=O)Nc2ccc(O)cc2)C(C)(C)CCC1", "Potency": "inactive"}
{"smiles": "CCC(C)(C)c1cc(O)c(C(C)(C)CC)cc1O", "Potency": "inactive"}
{"smiles": "Cc1cn[nH]c1", "Potency": "inactive"}
{"smiles": "O=C(Nc1ccc(Cl)cc1)Nc1ccc(Cl)c(C(F)(F)F)c1", "Potency": "1.5 µM (active)"}
{"smiles": "Cc1c(C(=O)O)cccc1[N+](=O)[O-]", "Potency": "inactive"}
{"smiles": "CC(=O)Oc1ccc(C2(c3ccc(OC(C)=O)cc3)Oc3ccccc3NC2=O)cc1", "Potency": "inactive"}
{"smiles": "CCCCCCCCCCCCCCNCCO", "Potency": "inactive"}
{"smiles": "CCNc1nc(NC(C)CC)nc(OC)n1", "note": "(stereo unspecified)", "Potency": "inactive"}
{"smiles": "ClC/C=C\\CCl", "Potency": "inactive"}
{"smiles": "COC(=O)CC#N", "Potency": "inactive"}
{"smiles": "O=C(O)c1cccc(Cl)n1", "Potency": "inactive"}
{"smiles": "C=CC(C)(CCC=C(C)C)OC(=O)/C=C/c1ccccc1", "note": "(stereo unspecified)", "Potency": "inactive"}
{"smiles": "COC(=O)NCCC[Si](OC)(OC)OC", "Potency": "inactive"}
{"smiles": "O=C(O)CC(=O)O", "Potency": "inactive"}
{"smiles": "C1CC(COCC2CO2)CCC1COCC1CO1", "note": "(stereo unspecified)", "Potency": "inactive"}
{"smiles": "CC(C)=C1CC[C@@H](C)CC1=O", "Potency": "inactive"}
{"smiles": "CCCCCCCCCCCCCCCC", "Potency": "inactive"}
{"experiment": "qHTS assay for small molecule disruptors of the mitochondrial membrane potential (AID 720635); further: potency means the concentration at half of the fitted maximal effect", "conditions": "HepG2 mitochondrial membrane potential, Mito-MPS dye ratio; series mostly up to 83.2 µM", "summary_of_the_method": "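Mitochondrial membrane potential tracked with Mito-MPS dye, red aggregates (ex 540/em 590 nm) against green monomers (ex 490/em 535 nm). Compound treatment 1 hr at 37C, dye 30 min in HepG2.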"}
{"smiles": "CCOC(=O)COc1ccc(C)cc1", "Potency": "inactive"}
{"smiles": "CCC(=O)OCCc1ccccc1", "Potency": "inactive"}
{"smiles": "O=C(c1ccccc1)c1cc(Cl)ccc1O", "Potency": "25.9 µM (active)"}
{"smiles": "O=C(Nc1ccc(Cl)c(Cl)c1)c1cc(Cl)cc(Cl)c1O", "Potency": "0.137 µM (active)"}
{"smiles": "NC(=O)c1ccccc1N", "Potency": "inactive"}
{"smiles": "CCCCCCCC/C=C\\CCCCCCCC(=O)OCCOC(=O)CCCCCCC/C=C\\CCCCCCCC", "Potency": "79.8 µM (active)"}
{"smiles": "CC1=C(/C=C/C(C)=C/C=C/C(C)=C/C(=O)Nc2ccc(O)cc2)C(C)(C)CCC1", "Potency": "3.35 µM (active) and 2.8 µM (active)"}
{"smiles": "CCC(C)(C)c1cc(O)c(C(C)(C)CC)cc1O", "Potency": "4.86 µM (active)"}
{"smiles": "Cc1cn[nH]c1", "Potency": "inactive"}
{"smiles": "ClC/C=C\\CCl", "Potency": "inactive"}
{"smiles": "COC(=O)CC#N", "Potency": "inactive"}
{"smiles": "O=C(O)c1cccc(Cl)n1", "Potency": "inactive"}
{"smiles": "C1CC(COCC2CO2)CCC1COCC1CO1", "note": "(stereo unspecified)", "Potency": "inactive"}
{"smiles": "CCCCCCCCCCCCCCCC", "Potency": "inactive"}
{"experiment": "qHTS assay to test for compound auto fluorescence at 590 nm (red) in HepG2 cells (AID 720674)", "conditions": "HepG2 autofluorescence, red 540/590 nm, 1 h; series mostly up to 91.3 µM", "summary_of_the_method": "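We screened compounds on adherent HepG2 cells, incubating them for an hour at 37 C in 5% CO2 before reading emission at 590 nm under 540 nm excitation; values reflect equivalence to Rose Bengal sodium fluorescence.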"}
{"smiles": "C=CC(=C)CCC=C(C)C", "Potency": "inactive"}
{"smiles": "Cn1cnc2ncnc(N)c21", "Potency": "inactive"}
{"smiles": "Cc1cccc(Br)c1", "Potency": "inactive"}
{"smiles": "CCCCCCCCCC(=O)N(C)C", "Potency": "inactive"}
{"smiles": "[O]=[Zr]", "Potency": "inactive"}
{"smiles": "CC(COC(=O)c1ccccc1)OC(=O)c1ccccc1", "note": "(stereo unspecified)", "Potency": "inactive"}
{"smiles": "CCOC(=O)COc1ccc(C)cc1", "Potency": "inactive"}
{"smiles": "Oc1c(Br)cc(Br)c2cccnc12", "Potency": "inactive"}
{"smiles": "CCCCOC(=O)C(C)CC", "note": "(stereo unspecified)", "Potency": "inactive"}
{"smiles": "CC1CCCNC1", "note": "(stereo unspecified)", "Potency": "inactive"}
{"smiles": "CCC(=O)OCCc1ccccc1", "Potency": "inactive"}
{"smiles": "O=C(c1ccccc1)c1cc(Cl)ccc1O", "Potency": "inactive"}
{"smiles": "CC1(C)C(=O)N(Br)C(=O)N1Br", "Potency": "inactive"}
{"smiles": "O=C(Nc1ccc(Cl)c(Cl)c1)c1cc(Cl)cc(Cl)c1O", "Potency": "inactive"}
{"smiles": "C/C=C/C(=O)Oc1c(CCCCCC(C)C)cc([N+](=O)[O-])cc1[N+](=O)[O-]", "Potency": "inactive"}
{"smiles": "C(=C/c1ccccc1)/c1ccccc1", "Potency": "inactive"}
{"smiles": "CCc1cccc(C)c1", "Potency": "inactive"}
{"smiles": "NC(=O)c1ccccc1N", "Potency": "inactive"}
{"smiles": "CCCCCCCC/C=C\\CCCCCCCC(=O)OCCOC(=O)CCCCCCC/C=C\\CCCCCCCC", "Potency": "inactive"}
{"smiles": "CC1=C(/C=C/C(C)=C/C=C/C(C)=C/C(=O)Nc2ccc(O)cc2)C(C)(C)CCC1", "Potency": "inactive"}
{"smiles": "CCC(C)(C)c1cc(O)c(C(C)(C)CC)cc1O", "Potency": "inactive"}
{"smiles": "Cc1cn[nH]c1", "Potency": "inactive"}
{"smiles": "O=C(Nc1ccc(Cl)cc1)Nc1ccc(Cl)c(C(F)(F)F)c1", "Potency": "inactive"}
{"smiles": "Cc1c(C(=O)O)cccc1[N+](=O)[O-]", "Potency": "inactive"}
{"smiles": "CC(=O)Oc1ccc(C2(c3ccc(OC(C)=O)cc3)Oc3ccccc3NC2=O)cc1", "Potency": "inactive"}
{"smiles": "CCCCCCCCCCCCCCNCCO", "Potency": "inactive"}
{"smiles": "CCNc1nc(NC(C)CC)nc(OC)n1", "note": "(stereo unspecified)", "Potency": "inactive"}
{"smiles": "ClC/C=C\\CCl", "Potency": "inactive"}
{"smiles": "COC(=O)CC#N", "Potency": "inactive"}
{"smiles": "O=C(O)c1cccc(Cl)n1", "Potency": "inactive"}
{"smiles": "C=CC(C)(CCC=C(C)C)OC(=O)/C=C/c1ccccc1", "note": "(stereo unspecified)", "Potency": "inactive"}
{"smiles": "COC(=O)NCCC[Si](OC)(OC)OC", "Potency": "inactive"}
{"smiles": "O=C(O)CC(=O)O", "Potency": "inactive"}
{"smiles": "C1CC(COCC2CO2)CCC1COCC1CO1", "note": "(stereo unspecified)", "Potency": "inactive"}
{"smiles": "CC(C)=C1CC[C@@H](C)CC1=O", "Potency": "inactive"}
{"smiles": "CCCCCCCCCCCCCCCC", "Potency": "inactive"}
